Screening data from PubChem.
Rows were chosen to be rich in hits. Some 16% of all compounds tested hit in one or more screens of this group.
TDP1 cell CPT – qHTS for Inhibitors of human tyrosyl-DNA phosphodiesterase 1 (TDP1): qHTS in cells in presence of CPT; chicken DT40 Tdp1-/-;hTDP1 cells + 20 nM CPT, ATP luminescence, 48 h; Potency, µM (highest dose often 46.2 µM), for inactives: top-dose activity change, negative = growth inhibition, actives largely listed as inhibitors; 420,000 compounds, 12% hits; AID 686979, 2013; further: potency means the concentration at half of the fitted maximal effect; on the % scale 0 is the no-effect control and ±100 the full control effect; nearly all actives have a fitted effect of over 55% in size
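Chicken DT40 Tdp1-/- cells stably complemented with human TDP1 were seeded at 400 cells/well in medium containing 20 nM camptothecin, exposed to pin-transferred compounds, and grown at 37 °C for at least 48 hr. Viability was read as ATP luminescence.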
uPA surface inh – qHTS for Inhibitors of Cell Surface uPA Generation. 330,000 compounds, 0.31% hits. Potency, µM (titrated, usually from 38.3 µM), without a hit: at the highest dose activity change, negative = inhibition, actives largely listed as inhibitors. cell surface uPA generation assay, qHTS. AID 540303, 2011; active means well fitted inhibition curve with a large enough effect; inconclusive means small, poorly fitted or top-dose-only effect; inactive means no such curve, though single readings can be large or run the other way; tested in mouse RAW 264.7 cells; further: potency means the concentration at half of the fitted maximal effect; on the % scale 0 is the no-effect control and ±100 the full control effect; nearly all actives have a fitted effect of over 55% in size
miR-21 act – qHTS Assay for Modulators of miRNAs and/orActivators of miR-21; Potency, µM (doses to about 38.3 µM), inactives show top-dose activity change, positive = activation, actives largely listed as activators; HeLa miR-21 FLuc reporter, luciferase, 48 h; 340,000 tested, under 10 active;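 further: % of control where 0% means no effect; miR-21 action dims this reporter so a rising signal means less miR-21 action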
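HeLa miR-21-FLuc reporter line, endogenous miR-21; 2000 cells/well in DMEM/10% FBS; compound titration up to ~40uM final, 48 h, 37 degree Celsius; luciferase detection reagent, 15 min lysis, CCD luminescence.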
TDP1 cell noCPT – qHTS for Inhibitors of human tyrosyl-DNA phosphodiesterase 1 (TDP1): qHTS in cells in absence of CPT | DT40 Tdp1-/- hTDP1 cells, no CPT, ATP luminescence, 48 h | 420,000 compounds, 15% hits | Potency, µM (series often up to 46.2 µM), inactives show at the highest dose activity change, negative = growth inhibition, actives largely listed as inhibitors; further: potency means the concentration at half of the fitted maximal effect; on the % scale 0 is the no-effect control and ±100 the full control effect; nearly all actives have a fitted effect of over 55% in size
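Readout: luminescence from CellTiter-Glo after 30 min in the dark at RT. Cells: DT40 Tdp1-/- with stable hTDP1, 400/well. Exposure: compounds alone, ≥48 hr, 37 °C.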
TDP1 block – qHTS Assay for Inhibitors of Tyrosyl-DNA Phosphodiesterase (TDP1); Tyrosyl-DNA phosphodiesterase 1 (Homo sapiens), Q9NUW8; recombinant TDP1, AlphaScreen DNA substrate cleavage; Potency, µM (highest dose often 130 µM), without a hit: top-dose activity change, negative = inhibition, actives largely listed as inhibitors; 350,000 compounds, 0.28% hits; AID 485290, 2010; further: potency means the concentration at half of the fitted maximal effect; on the % scale 0 is the no-effect control and ±100 the full control effect; nearly all actives have a fitted effect of over 40% in size
Target sequence (Q9NUW8 whole entry, looked up): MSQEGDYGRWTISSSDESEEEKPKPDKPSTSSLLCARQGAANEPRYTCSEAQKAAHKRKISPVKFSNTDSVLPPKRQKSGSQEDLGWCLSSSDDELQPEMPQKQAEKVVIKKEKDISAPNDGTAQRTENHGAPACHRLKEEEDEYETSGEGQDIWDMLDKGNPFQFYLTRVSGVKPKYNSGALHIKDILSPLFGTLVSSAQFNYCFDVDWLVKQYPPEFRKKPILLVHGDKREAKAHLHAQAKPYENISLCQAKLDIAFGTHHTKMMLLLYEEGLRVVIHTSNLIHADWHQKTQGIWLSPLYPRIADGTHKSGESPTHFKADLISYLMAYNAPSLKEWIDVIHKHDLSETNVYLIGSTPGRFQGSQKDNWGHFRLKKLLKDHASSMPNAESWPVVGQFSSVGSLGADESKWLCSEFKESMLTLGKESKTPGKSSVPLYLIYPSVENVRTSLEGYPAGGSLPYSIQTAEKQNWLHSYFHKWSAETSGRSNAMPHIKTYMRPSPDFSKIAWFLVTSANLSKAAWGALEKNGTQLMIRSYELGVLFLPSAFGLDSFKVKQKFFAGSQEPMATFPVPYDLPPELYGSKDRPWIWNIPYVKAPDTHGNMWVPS
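Recombinant human Tdp1 (E. coli-expressed, 1 nM final) preincubated with compounds 15 min at room temperature, then 5'-biotin/3'-phosphotyrosine-FITC DNA substrate (15 nM final) added for 5 min. AlphaScreen beads (10 ug/ml final) added 10 min; cleavage lowers signal.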
* hit, by the source's call; [ ] = dose if it differs, or a comment. Unless noted, the call rests on the fitted dose curve; in most records, active means well fitted curve in the direction sought with a large enough effect; inconclusive means small, poorly fitted or top-dose-only effect, or another doubt; inactive means no such curve, though single readings can be large; an effect the other way counts as inactive or inconclusive.

What do the screens show for `COc1cc(C(C)=O)ccc1OCC(=O)NCC(c1ccc(F)cc1)N1CCOCC1` (configuration not stated)?
TDP1 cell CPT: -18.7%; uPA surface inh: 1.7%; TDP1 cell noCPT: -14.4%; TDP1 block: 0.1%

What do the screens show for `CCC(C(=O)Nc1ccc(C(=O)OC)cc1)n1nc(-c2ccc(C)c(C)c2)ccc1=O` (configuration not stated)?
TDP1 cell CPT: inconclusive; miR-21 act: -5.2%; TDP1 cell noCPT: inconclusive; TDP1 block: 2.6%

How did O=C(CNc1cccc(C(F)(F)F)c1)N/N=C/c1cccc(Br)c1 do in these assays?
TDP1 cell CPT: 18.4µM*; uPA surface inh: 1.9%; miR-21 act: -1.0%; TDP1 cell noCPT: inconclusive; TDP1 block: -1.9%

What do the screens show for `CC1=C(C(=O)O)N2C(=O)[C@@H](NC(=O)[C@@H](N)c3ccccc3)[C@@H]2SC1`?
TDP1 block: -7.4%[56.1 µM]

What do the screens show for `CCN(CC)S(=O)(=O)c1ccc2oc(SCC3CN=C(c4ccc(OC)cc4)S3)nc2c1` (configuration not stated)?
TDP1 cell CPT: inconclusive; uPA surface inh: 0.4%; miR-21 act: -7.7%; TDP1 cell noCPT: 16.4µM*; TDP1 block: -2.1%

How did CN(C)c1ccc(NC(=S)N2CCN(c3ncc(C(F)(F)F)cc3Cl)CC2)cc1 do in these assays?
TDP1 cell CPT: -25.2%; uPA surface inh: 2.8%; miR-21 act: 0.1%; TDP1 cell noCPT: inconclusive; TDP1 block: 5.1%

What do the screens show for `CCOC(=O)C1CCN(C(=O)CNC(=O)c2nn(-c3ccc(OC)cc3OC)c(=O)c3ccccc23)CC1`?
TDP1 cell CPT: -18.4%; uPA surface inh: -2.8%; miR-21 act: -15.6%; TDP1 cell noCPT: -21.8%; TDP1 block: 8.6%[0.0935 µM]

How did COC(=O)c1cnc(Nc2nc(CN)cs2)nc1C(F)(F)F do in these assays?
TDP1 cell CPT: -16.5%; TDP1 cell noCPT: inconclusive

Results for Cc1cc(NC(=O)C2CCCC2)n(-c2nc3ccccc3[nH]2)n1 ?
TDP1 cell CPT: 17.8µM*; miR-21 act: 4.6%; TDP1 cell noCPT: inconclusive; TDP1 block: 7.7%

What do the screens show for `COCCCn1c(=O)c2sccc2n2c(CCCC(=O)Nc3cccc(C(F)(F)F)c3)nnc12`?
TDP1 cell CPT: 16.4µM*; miR-21 act: 2.9%; TDP1 cell noCPT: 20.6µM*; TDP1 block: -2.6%

What do the screens show for `CNC(C)C#Cc1ccc2sc3cccc(OC)c3c(=O)c2c1` (configuration not stated)?
TDP1 cell CPT: inconclusive; uPA surface inh: inconclusive; miR-21 act: -19.8%; TDP1 cell noCPT: 14.6µM*

How did COc1ccccc1N1CCN(C(=O)c2oc3cc(C)cc(C)c3c2C)CC1 do in these assays?
TDP1 cell CPT: inconclusive; uPA surface inh: -3.7%; miR-21 act: 10.0%; TDP1 cell noCPT: 25.9µM*; TDP1 block: 6.8%[56.1 µM]

What do the screens show for `CCCN(CCC)CC(O)Cn1cc(/C=C/C(=O)c2cccs2)c2ccccc21` (configuration not stated)?
TDP1 cell CPT: 18.4µM*; uPA surface inh: inconclusive; miR-21 act: 4.5%; TDP1 cell noCPT: inconclusive; TDP1 block: -1.4%

How did COc1ccc(-c2cc(C(F)(F)F)nc(SCC(=O)NCc3cnn(C)c3C)n2)cc1OC do in these assays?
TDP1 cell CPT: -28.5%; uPA surface inh: -7.0%; miR-21 act: 1.6%; TDP1 cell noCPT: -3.2%; TDP1 block: -8.1%
